# This is a sample that favours compounds with a hit; in the whole collection about 6.9% have one here.
# JMJD2A Tudor: JMJD2A Tudor domain (human) inhibition; AlphaScreen JMJD2A-Tudor / H3K4me3 peptide binding; 390,000 compounds, 4.4% hits; O75164; Potency, µM (titrated, usually from 114 µM), for inactives: at the highest dose activity change, negative = inhibition, most hits filed as inhibitors; note: % is set by controls: 0 for no effect and ±100 for the full control effect; nearly all actives have a fitted effect of over 50% in size
# L3MBTL1 block: inhibitors of human L3MBTL1; Q9Y468; AlphaScreen L3MBTL1–H3K9me1 peptide binding; Potency, µM (series often up to 57.1 µM), inactives show at the top dose activity, negative = inhibition, actives largely listed as inhibitors; 230,000 compounds, 0.66% hits; note: % is set by controls: 0 for no effect and ±100 for the full control effect; nearly all actives have a fitted effect of over 60% in size
#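 AlphaScreen proximity signal between nickel-chelate acceptor and streptavidin donor beads (final 10 ug/mL) reports binding of 50 nM L3MBTL1 to 75 nM biotin-H3 K9me1 peptide; complex incubated with compounds 30 min at room temperature; cefsulodin titration as control.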
# HP1b binding inh: blocks HP1-beta chromodomain binding to methylated histone tails. AlphaScreen HP1-beta / biotin-H3K9me3 peptide binding. Potency, µM (series often up to 114 µM), for the others: at the top dose activity change, negative = inhibition, most hits filed as inhibitors. AID 540317. 390,000 compounds, 0.56% hits. P83916; note: nearly all actives have a fitted effect of over 70% in size
#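 Compound inhibition of the preformed complex between 50 nM HP1-beta and 50 nM biotinylated H3K9me3 peptide was read by AlphaScreen. Buffer was PBS pH 7.4 with 0.01% Tween-20. Incubations ran 30 min at room temperature, with 10 ug/mL donor/acceptor beads.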
# PLK1 PBD block: PLK1 (human) polo-box domain binding inhibition. P53350. Plk1 PBD binding of FITC phosphopeptide, fluorescence polarization. Potency, µM, inactives show max response, negative = inhibition, most hits filed as inhibitors. 360,000 compounds, 2.8% hits; note: series mostly up to about 57 µM; % is set by controls: 0 for no effect and ±100 for the full control effect; nearly all actives have a fitted effect of over 65% in size
# VDR inh: vitamin D3 receptor (human) inhibition. Potency, µM, for the others: max response, negative = inhibition, actives largely listed as inhibitors. P11473. AID 504847. VDR-SRC2-3 peptide fluorescence polarization, 2 h. 400,000 compounds, 0.93% hits; note: % is set by controls: 0 for no effect and ±100 for the full control effect
#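 Two reagent solutions held at 4 deg C in the dark were dispensed, compounds pinned at 23 nl, and the mixture incubated 2 h at room temperature. Read-out: fluorescence polarization of VDR–SRC2-3 peptide binding.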
# BAZ2B block: inhibitors of human BAZ2B bromodomain; Q9UIF8; 360,000 compounds, 4.4% hits; Potency, µM (top dose mostly 114 µM), without a hit: at the highest dose activity change, negative = inhibition, hits mostly inhibitors; AID 504333; AlphaScreen BAZ2B-H3K14Ac peptide displacement; note: % is set by controls: 0 for no effect and ±100 for the full control effect; nearly all actives have a fitted effect of over 60% in size
#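 BAZ2B 50 nM plus b-H3(5-23)K14Ac 50 nM, PBS pH 7.4/0.01% Tween-20, 30 min RT; compound added (max 110 uM), 30 min RT; streptavidin donor/Ni-chelate acceptor beads 10 ug/mL final, 20 min dark; AlphaScreen read.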
# The depositor's hits bear a star; ? = inconclusive; · = not tested or not shown; [ ] = dose if it differs, or a comment. Calls come from the whole dose curve; as a rule, active = well fitted curve in the direction sought with a large enough effect; inconclusive = small, poorly fitted or top-dose-only effect, or another doubt; inactive = no such curve, though single readings can be large; an effect the other way counts as inactive or inconclusive. Potency is the fitted concentration of half-maximal effect.
SMILES,JMJD2A Tudor,L3MBTL1 block,HP1b binding inh,PLK1 PBD block,VDR inh,BAZ2B block
CC(C)N(CCO)C(=O)C(c1ccccc1)c1ccccc1,-4%,25%,26%,-5%,14%,42%
O=C(Nc1c(C(=O)O)[nH]c2ccc(F)cc12)c1cccc(C(F)(F)F)c1,79µM*,-9%,?,-4%,3%,-38%
COc1ccc(N2CCN(c3ccc(-c4nc(-c5ccccc5C)no4)cc3[N+](=O)[O-])CC2)cc1,-6%,·,34%,·,5%,-1%
O=C(CSc1n[nH]c(-c2ccco2)n1)Nc1ccc(Br)cc1,45µM*,·,-22%[57 µM],27µM*,-15%,-33%
Cc1ccc2oc(=O)c3cnn(CC(=O)N4CCN(c5ccc(F)cc5)CC4)c3c2c1,-8%,·,24%,·,-29%,-6%
Cc1nn(Cc2n[nH]c(=S)n2Cc2ccccc2)c(C)c1Cl,?,-2%,16%,-5%,-5%,-22%
Cc1ccc2nc(-c3ccc(Cl)c(NC(=O)COc4ccc(C(C)C)cc4)c3)oc2c1,-2%,·,18%,·,-8%,-12%
Cc1nc2c(OCc3ccccc3)cccn2c1CC#N,·,·,·,·,-19%,·
COC(=O)c1ccc(C)c(NC(=O)CSc2sc3c(O)cc(=O)[nH]c3c2C#N)c1,50µM*,·,-38%,?,21%,50µM*
CCOC(=O)C(CC(=O)O)NCc1ccco1 (stereo not drawn),18µM*,8%,4%,-4%,-21%,-5%
Cc1ccc(NC(=O)c2cccc(C(=O)Nc3ccc(C)c(C)c3)n2)cc1C,22µM*,·,-6%,-12%,-16%,2%
O=C(NCc1ccccc1Cl)c1cc2c(s1)-c1ccc(Cl)cc1SC2,-6%,·,19%,·,1%,6%
CCOc1cc(CNCc2ccc3c(c2)OCO3)ccc1OC,-11%,-2%,46%,5%,17%,-26%
Cc1ccc2c(c1)/C(=C/c1ccccc1)C(=O)N2,?,·,-8%,-16%,?,?
Cc1sc2nc[nH]c(=O)c2c1-c1ccc(F)cc1,-4%,18%,23%,-15%,-13%,0%
Cc1cc(Br)ccc1NC(=O)c1sc2nc3n(c(=O)c2c1C)CCCC3,79µM*,·,68%,·,2%,18µM*
NC1=NN=C(N2N=C(c3ccco3)CC2(O)C(F)(F)F)n2ncnc2C1 (stereo not drawn),-30%,-16%,17%,-22%,-2%,79µM*
CC(=O)c1ccc(NC(=O)c2noc3c2CSc2ccccc2-3)cc1,8%,·,50%,·,2%,7%
COc1cc(Br)c(C2CC(=O)Nc3cc4c(cc32)OCCO4)cc1OC (stereo not drawn),?,·,-9%,·,-16%,?
COc1cccc(OC)c1C(=O)N1CCN(Cc2c[nH]c3ccccc23)CC1,·,·,·,-10%,·,·
CC(Nc1ccc(Cl)cc1)c1cc(Cl)ccc1O (stereo not drawn),-7%,-6%,16%,1%,19%,-1%
CC1(C(=O)NS(=O)(=O)c2cccc(F)c2)CCN1C(=O)c1ccccc1 (stereo not drawn),·,·,·,-10%,·,·
c1ccc(OCc2nnc3sc(C4COc5ccccc5O4)nn23)cc1 (stereo not drawn),50µM*,·,16µM*,24µM*,71µM*,50µM*
Cc1nc2cccnc2n1-c1cccc(C(=O)NCc2ccc(OC(C)C)cc2)c1,-16%,·,36%,·,-1%,-12%
COc1cccc(CN(C)CC(O)COc2cc(Cl)ccc2Cl)c1 (stereo not drawn),6.3µM*,·,?,4%,-17%,56µM*
SMILES,JMJD2A Tudor,L3MBTL1 block,HP1b binding inh,PLK1 PBD block,VDR inh,BAZ2B block
CN(C)c1ccc(C(=C2C=CC(=[N+](C)C)C=C2)c2ccc(N(C)C)cc2)cc1,·,·,·,·,40µM*,·
N#CC(=C1C=CC(=NO)C(Cl)=C1)c1ccc(Cl)cc1,20µM*,·,?,-12%,?,·
O=C(c1ccc(S(=O)(=O)c2cccc(Cl)c2)c([N+](=O)[O-])c1)N1CCN(Cc2ccccc2)CC1,?,-12%,?,-1%,-3%,?
CCOc1ccc(OCCC(=O)NNC(=O)c2nn(C)c(=O)c3ccccc23)cc1,?,·,4%,4%,-3%,71µM*
Cc1cccc(NC(=O)CN2C(=O)S/C(=C\c3ccc(O)c([N+](=O)[O-])c3)C2=O)c1,50µM*,·,-24%,-27%,-8%,?
Cc1noc(C)c1C(=O)N1CCC[C@@]2(CCN(Cc3ccccc3)C2)C1,·,·,·,·,1%,·
Cc1cccc(NC(=O)CSc2ccc(-c3ccccn3)nn2)c1C,8.9µM*,·,28%,-7%,2%,2.8µM*
O=C(NCc1n[nH]c(=S)n1-c1ccccc1)c1ccc(S(=O)(=O)N2CCOCC2)cc1,7.1µM*,-3%,10%,-2%,-12%,-4%
CCCCN(C)C(=O)Cn1c(SCC(=O)Nc2ccc(C)c(C)c2)nc2ccccc21,-25%,·,25%,·,-12%,-19%
Cc1ccc(NC2Sc3ccccc3NC2=O)cc1Cl (stereo not drawn),-16%,-12%,28%,1%,-9%,-4%
CCCn1c(-c2ccncc2)n[nH]c1=S,7.9µM*,3%,6%,0%,-7%,5%
Cc1ccc(S(=O)(=O)/C=C\C#N)cc1,·,·,·,·,2.8µM*,·
COc1ccc(Cl)cc1C=CC=Nc1ccccc1O,?,·,22%,-13%,89µM*,·
O=C1CN(S(=O)(=O)c2cccc(Br)c2)CCN1,-15%,28%,8%[57 µM],-10%,4%,·
CCc1cc(=S)n2c([nH]c3ccccc32)c1C#N,20µM*,·,40µM*,?,?,79µM*
CC(C)Oc1ccc(C(=O)Nc2ccc3c(c2)n(C)c(=O)n3C)cc1,-9%,3%,49%,-10%,-7%,?
CCOC(=O)C1CCCN(C2=C(NS(=O)(=O)c3ccc(Br)cc3)C(=O)c3ccccc3C2=O)C1 (stereo not drawn),10µM*,·,10µM*,-30%,-21%,8.9µM*
CCOC(=O)C(CC)Sc1nc2c(c(=O)[nH]c(=O)n2C)n1CCc1ccccc1 (stereo not drawn),-9%,27%,7%,24µM*,-21%,30%
N#C/C(=C\c1ccc(N2CCOCC2)c([N+](=O)[O-])c1)c1nc2ccccc2[nH]1,?,0%,-32%,-6%,0%,35µM*
O=C(NC1CCCCC1)NC1CCN(CC(=O)N2CCOCC2)CC1,-13%,·,19%,-7%,9%,?
O=C(O)CCC(=O)c1cccc2ccccc12,-12%,4%,31%,-9%,-1%,9%
Cc1c(C)c2c(OCC(=O)NCC(=O)NCC(=O)O)cc3c(c2oc1=O)CCC(C)(C)O3,20µM*,·,17%,12µM*,?,2%

# Compound activity as filed in PubChem BioAssay.
